Bioassay records: PubChem, several laboratories
CYP2C19 act – cytochrome P450 2C19 (human) activation. P33261. activation factor at 5 µM. AID 1025. 96,000 tested, under 10 active. recombinant CYP2C19, luciferin-H EGE luminescence; stronger effect = higher value; 0 = fully inhibited enzyme, 1 = untreated enzyme;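 active = activation factor of at least 2 at 5 µM in the primary screen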;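 also: 0 = wells with 2.5 mM tranylcypromine and 1 = vehicle-only wells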
CYP2C9 act – CYP2C9 (human) activation | recombinant CYP2C9, luciferin-H conversion, luminescence; stronger effect = higher value; factor 1 = untreated enzyme, 0 = blocked | actives 1.4% (n = 96,000) | AID 1024 | P11712 | activation factor at 5 µM;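 active = activation factor of 2 or more for CYP2C9 at a 5 µM dose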;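 also: 0 = sulfaphenazole-blocked wells and 1 = vehicle-only wells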
Target sequence (P11712 whole entry, looked up): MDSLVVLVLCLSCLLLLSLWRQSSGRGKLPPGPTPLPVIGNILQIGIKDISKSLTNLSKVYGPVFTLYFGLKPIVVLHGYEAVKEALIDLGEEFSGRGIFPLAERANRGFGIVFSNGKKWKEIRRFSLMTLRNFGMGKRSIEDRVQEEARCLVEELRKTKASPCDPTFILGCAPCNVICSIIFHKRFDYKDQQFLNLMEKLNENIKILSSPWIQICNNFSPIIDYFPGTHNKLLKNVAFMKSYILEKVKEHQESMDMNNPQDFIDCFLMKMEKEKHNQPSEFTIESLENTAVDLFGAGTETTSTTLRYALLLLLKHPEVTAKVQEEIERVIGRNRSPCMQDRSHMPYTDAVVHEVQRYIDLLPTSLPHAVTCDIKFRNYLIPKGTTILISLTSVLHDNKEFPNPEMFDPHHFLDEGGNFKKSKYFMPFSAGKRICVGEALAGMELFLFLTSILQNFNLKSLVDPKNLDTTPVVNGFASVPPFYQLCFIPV
CYP2C9 inhib – human CYP2C9 inhibition; P11712; CYP2C9 Supersomes, luciferin-H conversion, luminescence; inhibition, % at 5 µM; actives 20% (n = 96,000);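 active = blocking of liver enzyme CYP2C9 beyond about 50% at 5 µM, limit read from the data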
CYP2C19 inh – human CYP2C19 inhibition. CYP2C19 Supersomes, luciferin-H EGE luminescence, 30 min. inhibition, % at 5 µM. actives 21% (n = 96,000);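 active = CYP2C19 inhibition above a set limit at 5 µM in the primary screen, cut at about 50% in these data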;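 also: plate controls were negative control wells for no effect and 2.5 mM tranylcypromine positive control for full effect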
Measles CPE – protection of cells from measles virus; protection (pct of control), % at 4 µM; Measles virus-infected cells, CPE protection, absorbance; actives 1.5% (n = 140,000); in the data active = protection mostly above about 24%, no sharp cut-off; inactive = mostly below about 26%
* = called active by the depositor; / = no result given. Only some compounds are listed: those with a hit (about 22% of all), similar ones and a draw of the others.

SMILES | CYP2C19 act | CYP2C9 act | CYP2C9 inhib | CYP2C19 inh | Measles CPE
COc1ccc(-c2cc(C(=O)NCCCn3ccnc3)no2)cc1OC | 0.3 | 0.5 | 50.4* | 65.2* | 1.8
CCOC(=O)C1=C(C)OC(N)=C(C#N)C1c1cc2c(cc1Br)OCO2 (stereo not drawn) | 0.1 | 0.6 | 41.5 | 93.3* | 6.3
CCn1c(=O)cc(SCC(=O)N2CCN(C3CCCCC3)CC2)c2ccccc21 | 0.4 | 2.4* | -142.6 | 64.7* | 10.7
CC1(C)N=C(SCC(=O)Nc2ccc(Cl)cc2)C(c2ccc(Cl)cc2)=N1 | 0.6 | 0.6 | 40.5 | 38.0 | 9.6
Cc1cc(C(=O)CSc2nnnn2C)c(C)n1-c1cccc(F)c1 | 0.1 | 0.6 | 44.9 | 95.0* | 3.1
COc1ccc(NC(=O)CNCCC2=CCCCC2)cc1 | 0.7 | 1.2 | -16.9 | 29.1 | 24.2
Cc1sc2nc(C(C)C)nc(SCC(=O)N3c4ccccc4CC3C)c2c1C (stereo not drawn) | / | / | / | / | 3.2
Cc1cccnc1NC(=O)C1c2ccccc2Oc2ccccc21 | / | / | / | / | 21.2
CCOC(=O)C1=C(CSc2nc3c(cc2C#N)CCC3)OC(N)=C(C#N)C1c1ccccc1 (stereo not drawn) | / | / | / | / | 5.2
CC(/C=N/NC(=O)c1ccncc1)=C\c1ccccc1 | 0.2 | 0.2 | 78.9* | 81.2* | 25.3
Cc1ccc(C(=O)CSC2=C(C#N)C(c3ccco3)C3=C(CCCC3=O)N2)cc1 (stereo not drawn) | 0.1 | 0.1 | 91.9* | 87.7* | 4.1
O=C(O)COc1ccc(NC(=O)c2cccs2)cc1 | / | / | / | / | 48.4*
CCOC(=O)c1sc2nc(CSc3nc4ccccc4n3CC)[nH]c(=O)c2c1C | 0.6 | 0.3 | 68.2* | 44.0 | 1.7
COC(=O)NCC1(C)CC(NC(=O)OC)CC(C)(C)C1 (stereo not drawn) | 0.2 | 1.2 | -17.0 | 76.9* | 4.0
COc1cccc(NC(=O)CC2SC(=Nc3ccccc3)NC2=O)c1 (stereo not drawn) | 0.4 | 0.3 | 69.5* | 62.9* | 3.3
O=C(NC(C(=O)c1ccccc1)N1CCOCC1)c1ccccc1 (stereo not drawn) | 0.2 | 0.1 | 90.8* | 78.9* | 16.5
Cc1ccc(C)c(C(=O)N(Cc2nc(-c3ccc(Cl)cc3)no2)C(C)C)c1 | 0.2 | 0.1 | 88.2* | 83.1* | 3.3
O=C(N/N=C/c1ccco1)c1cc(Br)ccc1OCc1ccccc1 | / | / | / | / | 5.4
COc1ccc(OC)c(N(CC(=O)NCCSc2ccccc2)S(C)(=O)=O)c1 | 0.1 | 0.1 | 89.6* | 93.7* | 22.4
C=CCNC(=O)c1onc(CSc2cccc(OC)c2)c1C(=O)O | 0.9 | 0.3 | 66.6* | 6.4 | 20.6
CC1CCC(NC(=O)COc2ccc(C(=O)c3ccccc3)cc2)CC1 (stereo not drawn) | / | / | / | / | 4.9
CCCCCCNC(=O)c1ccc(Br)o1 | / | / | / | / | 3.8
COc1ccccc1NC(=O)c1ccc(-n2cccn2)nc1 | 0.9 | 2* | -97.4 | 7.3 | 9.5
Cc1ccc2nc3c(cc(C(N)=S)c(=N)n3CCCOC(C)C)c(=O)n2c1 | 0.2 | 0.5 | 49.3 | 80.8* | 7.7
CCOC(=O)c1ccc(CNC(=O)Cn2nnc(-c3ccc(C)cc3)n2)o1 | 0.8 | 0.4 | 59.8* | 17.7 | 10.0
SMILES | CYP2C19 act | CYP2C9 act | CYP2C9 inhib | CYP2C19 inh | Measles CPE
COc1cc(Cn2c(=O)oc3ccc(C)cc32)ccc1OC(C)C | / | / | / | / | 19.1
O=C(/C=C/c1ccc2c(c1)OCO2)Nc1c(C(=O)O)[nH]c2ccccc12 | / | / | / | / | 17.7
Cc1c(Nc2nc3ccccc3nc2N2CCN(c3ccccc3)CC2)c(=O)n(-c2ccccc2)n1C | 0.7 | 0.2 | 75.4* | 34.7 | 6.4
Cc1ccc(-n2nc3ccc(NC(=O)/C=C/c4ccco4)cc3n2)cc1 | / | / | / | / | 11.8
CCN(CC)CCC#CC(O)(c1ccccc1)c1ccccc1 | / | / | / | / | 2.5
CC(=O)NCCn1c(SCC(=O)NCc2ccco2)nc2ccccc2c1=O | 0.2 | 1.2 | -15.1 | 85.0* | 23.3
COc1ccc(CNC(=O)Nc2cccc(C(F)(F)F)c2)cc1OC | / | / | / | / | 3.6
Cc1c(C(=O)Nc2ccc3c(c2)OCO3)sc2nc(-c3ccccc3)cn12 | 1 | 0.6 | 40.9 | 0.9 | 9.2
CCOC(=O)C1=NN(C(C)=O)C2(CC(=O)N(c3ccc(C)c(C)c3)C2=O)C1 (stereo not drawn) | / | / | / | / | 20.3
CCOC(=O)C1C(=O)NC(C)C1c1ccccc1 (stereo not drawn) | 1.2 | 1.1 | -8.1 | -21.9 | 4.3
C/C(N)=C(/C#N)C(=O)CSc1nc2cc(Cl)ccc2s1 | 0.6 | 1.1 | -11.9 | 43.2 | 16.4
CCOC(=O)c1c(NC(=O)CNCCO)sc(C)c1C | 0.7 | 0.3 | 65.2* | 33.1 | 29.7
c1ccc(Nc2cccc(Nc3ccccc3)c2)cc1 | / | / | / | / | 7.1
COc1cc(C(=O)Nc2cc(C(F)(F)F)ccc2Cl)cc(OC)c1OC | 0.9 | 0.8 | 19.9 | 12.1 | 2.7
Cc1ccccc1NC(=S)NCc1ccc2c(c1)OCO2 | 0.1 | 0.8 | 24.7 | 89.6* | 8.8
COc1cccc(S(=O)(=O)Nc2ccc3sc(C)nc3c2)c1 | 0 | 0.1 | 94.9* | 100.3* | 6.1
COc1cc(OC)cc(OCC(O)Cn2cnc3cc(C)c(C)cc32)c1 (stereo not drawn) | 0.2 | 0.4 | 56.6* | 84.9* | 7.2
CCOC(=O)c1oc2ccc(Br)cc2c1CSc1nnc(C)s1 | 0.5 | 0.4 | 59.3* | 53.8* | 1.4
Clc1ccc(NNc2ccnc3cc(Cl)ccc23)cc1 | 0.3 | 0.2 | 80.2* | 66.5* | 1.9
CCc1cccc2c(C(=O)CSc3nncn3-c3ccc(OC)cc3)c[nH]c12 | / | / | / | / | 5.4
COc1cccc(NC(=O)CSCC(=O)Nc2ccccc2)c1 | 0.4 | 0.2 | 77.8* | 60.1* | 2.9
O=c1c2ccccc2c(C=NCCO)c(O)n1-c1ccccc1 | 1 | 0.9 | 6.3 | -1.9 | 3.1
Cc1cc(=O)n2[nH]c(N)c(N=Nc3ccccc3F)c2n1 | / | / | / | / | 7.4
COc1ccc(CNC(=O)C(c2ccco2)N(C(=O)c2csnn2)c2cccc(C)c2C)cc1 (stereo not drawn) | / | / | / | / | 7.6
Cc1sc2nc(CSc3nc4ccccc4c(=O)n3CCCN3CCOCC3)[nH]c(=O)c2c1C | 0.3 | 0.3 | 70.1* | 71.1* | 13.6
COc1ccc(OC)c2[nH]c(=O)c(CCNC(=O)c3ccc(Br)o3)cc12 | 0.2 | 1.6 | -57.8 | 76.8* | 6.5
COc1ccccc1C(=O)Nc1cccc(SC)c1 | / | / | / | / | 4.0
CCOc1ccc(-n2c(N)c(C(=O)NCc3cccnc3)sc2=S)cc1 | 0.9 | 0.8 | 20.9 | 9.9 | 26.3
COC(=O)c1ccc(NC2(C#N)C(=O)Nc3ccccc32)cc1 (stereo not drawn) | 0.5 | 0.3 | 70.7* | 52.4* | 5.4
